Compound activity deposited in PubChem BioAssay by National Center for Advancing Translational Sciences (NCATS).
Lassa entry inh: Lassa virus entry inhibition; Lassa virus pseudotype entry inhibition, cell reporter; Potency, µM (highest dose often 37.9 µM), for inactives: at the top dose activity change, negative = inhibition, actives largely listed as inhibitors; 1.2% of 300,000 active; calls by dose curve; tested in HEK293 cells; also: potency is read from the fitted curve at half-maximal effect; % is scaled to controls: 0 for no effect and ±100 for the full control effect; nearly all actives have a fitted effect of over 50% in size
VACV mCherry inh: vaccinia inhibition (mCherry reporter); Vaccinia virus mCherry reporter infection, fluorescence; Potency, µM (series often up to 36.5 µM), for inactives: at the highest dose activity change, negative = inhibition, hits mostly inhibitors; 0.63% of 310,000 active; AID 720579; calls by dose curve; tested in A549 cells; also: potency is read from the fitted curve at half-maximal effect; % is scaled to controls: 0 for no effect and ±100 for the full control effect; nearly all actives have a fitted effect of over 35% in size
Marburg entry inh: blocks Marburg virus binding to or entry into cells; 1.8% of 300,000 active; Marburg virus pseudotyped entry inhibition, cell reporter; Potency, µM (highest dose often 37.8 µM), for the others: at the highest dose activity change, negative = inhibition, usual class: inhibitors; calls by dose curve; tested in HEK293 cells; also: potency is read from the fitted curve at half-maximal effect; % is scaled to controls: 0 for no effect and ±100 for the full control effect
CHX counter-1: counter-screen for Shiga toxin inhibitors: cycloheximide protein synthesis inhibition; cell reporter, cycloheximide protein synthesis inhibition counterscreen; max response, %; 12% of 300,000 active; AID 2314; in the data active = max response mostly above about 13%, no sharp cut-off; inactive = mostly below about 14%; also: read at 38.3 µM for the half of the compounds with a filed dose; 0% is about no effect
Vaccinia Venus: inhibitors of vaccinia virus (Venus reporter). 0.46% of 330,000 active. Vaccinia virus Venus reporter expression, fluorescence. Potency, µM (titrated, usually from 36.5 µM), for the others: at the highest dose activity change, negative = inhibition, hits mostly inhibitors. AID 720580; calls by dose curve; tested in A549 cells; also: potency is read from the fitted curve at half-maximal effect; % is scaled to controls: 0 for no effect and ±100 for the full control effect; nearly all actives have a fitted effect of over 30% in size
Shiga inhibitor: Shiga toxin inhibition | Vero cells, Shiga toxin protein synthesis inhibition reporter | inhibition, % at 38.7 µM | 9.2% of 290,000 active; in the data active = inhibition mostly above about 28%, no sharp cut-off; inactive = mostly below about 43%; also: 0% is about no effect
CHX counter-2: counter-screen for Shiga toxin inhibitors: cycloheximide protein synthesis block; shares compounds with Shiga inhibitor; Cycloheximide counterscreen, protein synthesis reporter, Shiga toxin assay; Potency, µM (top dose mostly 38.3 µM), without a hit: top-dose activity (activation), actives largely listed as activators; 3% of 510 active; AID 2318; calls by dose curve; also: potency is read from the fitted curve at half-maximal effect; 0% is about no effect
Numbers without * were called inactive; [ ] = remark or other dose. Only a selection was taken, and hits are over-represented in it overall.

How did COc1ccc(-c2nc(-c3ccccc3)c(-c3ccc(F)cc3)[nH]2)c(OC)c1C do in these assays?
Lassa entry inh: 3.1%[46.1 µM]; VACV mCherry inh: -7.2%; Marburg entry inh: -10.7%[46.1 µM]; Vaccinia Venus: -10.0%

What do the screens show for `O=C(C(Sc1ccccc1)c1ccccc1)N1CCOCC1` (centres undefined)?
Lassa entry inh: 6.9%; VACV mCherry inh: inactive; Marburg entry inh: -2.3%; CHX counter-1: -0.6; Vaccinia Venus: -8.6%; Shiga inhibitor: 45.9*; CHX counter-2: -4.3%

What do the screens show for `Cc1ccc2nc(-c3cccc(N)c3)oc2c1`?
Lassa entry inh: inconclusive; VACV mCherry inh: inactive; Marburg entry inh: inconclusive; CHX counter-1: 10.2; Vaccinia Venus: -13.7%; Shiga inhibitor: 7.4

What do the screens show for `Cc1ccc(OCC(=O)NNC(=O)CCC(=O)Nc2ccc(C)cc2C)cc1`?
Lassa entry inh: -0.3%; VACV mCherry inh: -4.1%; Marburg entry inh: 11.3%; CHX counter-1: -1.7; Vaccinia Venus: -8.7%; Shiga inhibitor: 35.4*; CHX counter-2: -0.8%

Results for COc1ccc2[nH]c(-c3ccccc3)cc(=O)c2c1 ?
CHX counter-1: 16.7; Shiga inhibitor: active; CHX counter-2: inconclusive

What do the screens show for `CC1=CC[C@@H](C)O[C@@]2(C1)C(=O)Nc1cccc(Br)c12`?
Lassa entry inh: inconclusive; Marburg entry inh: -15.4%[14.2 µM]

Results for O=C(O)CSc1nnnn1-c1ccc2c(c1)OCCO2 ?
Lassa entry inh: 6.4%; Marburg entry inh: -13.5%; CHX counter-1: -2.9; Shiga inhibitor: -6.4

Results for CCn1c(SCC(=O)NCc2ccco2)nc2c1c(=O)n(C)c(=O)n2C ?
Lassa entry inh: -2.1%; Marburg entry inh: 11.6%; CHX counter-1: -2.3; Shiga inhibitor: 68.2*; CHX counter-2: -1.1%

Results for Cc1cccc(N2CCN(C(=O)Cc3ccc(Br)cc3)CC2)c1C ?
Lassa entry inh: inconclusive; Marburg entry inh: -28.9%; CHX counter-1: 18.7; Vaccinia Venus: -24.6%; Shiga inhibitor: 65.7*; CHX counter-2: inconclusive

Results for O=C(Nc1ccccc1)c1ccc(S(=O)(=O)N2CCOCC2)cc1 ?
Lassa entry inh: 1.7%; Marburg entry inh: 9.9%; CHX counter-1: 5.1; Shiga inhibitor: 53.2*; CHX counter-2: 3.7%

How did CCc1c(C)sc(NC(=O)c2cc3nc(-c4ccc(OC)cc4)cc(C(F)(F)F)n3n2)c1C(=O)OC do in these assays?
Lassa entry inh: 0.7%[46.1 µM]; VACV mCherry inh: -7.8%; Vaccinia Venus: 2.8%

Results for O=S(=O)(c1ccc(Cl)cc1)N1CC1c1ccccc1 (centres undefined) ?
Lassa entry inh: 5.8%; VACV mCherry inh: inactive; Marburg entry inh: -1.7%; CHX counter-1: -2.3; Vaccinia Venus: -11.0%; Shiga inhibitor: -12.3

How did O=C(OCC(=O)N1CCCC1)c1ccc(O)cc1 do in these assays?
Lassa entry inh: -9.3%; VACV mCherry inh: -5.3%; Marburg entry inh: inconclusive; CHX counter-1: 11.0; Vaccinia Venus: 6.2%; Shiga inhibitor: 31.5

Results for Cc1cnc(NC(=O)c2ccc(-c3nc4ccccc4s3)o2)s1 ?
Lassa entry inh: -2.8%; VACV mCherry inh: -20.4%; Marburg entry inh: 15.8%; CHX counter-1: 10.6; Vaccinia Venus: -13.3%; Shiga inhibitor: 59.6*; CHX counter-2: inconclusive

How did O=c1cc(-c2cccc(F)c2)[nH]c2ccc(Cl)cc12 do in these assays?
CHX counter-1: 9.1; Shiga inhibitor: active; CHX counter-2: -1.7%

How did O=C(Nc1ccc(Cl)c(Cl)c1)Nc1nc(-c2ccccc2)cs1 do in these assays?
Lassa entry inh: inconclusive; VACV mCherry inh: inconclusive; Marburg entry inh: inconclusive; CHX counter-1: -2.8; Vaccinia Venus: -27.4%; Shiga inhibitor: -1.1

What do the screens show for `CSc1nc2ccc(N3C(=O)C4CCCCC4C3=O)cc2s1` (centres undefined)?
Lassa entry inh: -23.9%[14.3 µM]; VACV mCherry inh: -15.9%; Marburg entry inh: 17.6%; CHX counter-1: -3.4; Vaccinia Venus: -3.8%; Shiga inhibitor: 38.3*; CHX counter-2: inconclusive

What do the screens show for `Cc1ccc(N/C(C(Cl)=C(Cl)Cl)=C(/Cl)[N+](=O)[O-])c(C)c1`?
Lassa entry inh: 10.2%; Marburg entry inh: -31.4%; CHX counter-1: 9.1; Shiga inhibitor: 23.4*; CHX counter-2: -2.3%

Results for CCCCNC(=O)C1(C)CCCCN1C(=O)c1cc(C#N)cs1 (centres undefined) ?
VACV mCherry inh: 6.6%; Vaccinia Venus: -6.0%

Results for O=C(Nc1cccc(-c2csc(Nc3ccc(Cl)cc3)n2)c1)c1ccccc1 ?
VACV mCherry inh: inconclusive; CHX counter-1: 2.1; Vaccinia Venus: inconclusive; Shiga inhibitor: 29.4*; CHX counter-2: inconclusive

What do the screens show for `Cc1ccc(N2CCN(C(=O)c3cccn4c(=O)c5ccc(Cl)cc5nc34)CC2C)cc1` (centres undefined)?
Lassa entry inh: inconclusive; VACV mCherry inh: -12.9%; Vaccinia Venus: 0.3%

What do the screens show for `COc1ccccc1C(=O)c1cc2ccc(O)cc2oc1=O`?
VACV mCherry inh: -18.1%; CHX counter-1: 20.4; Vaccinia Venus: -16.5%; Shiga inhibitor: -11.3

How did COc1cc(C(C)=O)ccc1OCCCOc1cccc2cccnc12 do in these assays?
Lassa entry inh: 4.8%[46.1 µM]; VACV mCherry inh: inactive; Marburg entry inh: -9.3%[46.1 µM]; CHX counter-1: 1.8; Vaccinia Venus: -21.8%; Shiga inhibitor: 48.1*; CHX counter-2: inconclusive

Results for CCOC(=O)c1ccc(NC(=O)C2CCN(S(=O)(=O)CC)CC2)cc1 ?
Lassa entry inh: 3.4%; Marburg entry inh: 14.3%; CHX counter-1: -1.2; Shiga inhibitor: -5.0

Results for CCOC(=O)C1(CCOc2ccccc2)CCN(Cc2ccncc2)CC1 ?
Lassa entry inh: -8.7%; VACV mCherry inh: -24.5%; Marburg entry inh: inconclusive; CHX counter-1: -6.1; Vaccinia Venus: -10.1%; Shiga inhibitor: -9.0

How did O=C(OCc1nc2ccccc2s1)c1cccc(N2C(=O)CCC2=O)c1 do in these assays?
Lassa entry inh: 7.8%; VACV mCherry inh: inactive; Marburg entry inh: 3.9%[46.1 µM]; CHX counter-1: 7.1; Vaccinia Venus: -5.6%; Shiga inhibitor: 57.7*; CHX counter-2: 2.0%

Results for CC(=O)Oc1ccc2c(c1)C(=O)CCCCCC(=O)O2 ?
VACV mCherry inh: inactive; Vaccinia Venus: -16.9%

What do the screens show for `CCNC(=S)NCc1ccc(Cl)cc1`?
Lassa entry inh: 1.4%; VACV mCherry inh: -13.6%; Marburg entry inh: 5.5%; Vaccinia Venus: 0.6%

Results for Cc1ccc(C(C(=O)NCc2ccco2)N(C(=O)Cn2nnc3ccccc32)c2ccccc2)o1 (centres undefined) ?
Lassa entry inh: inconclusive; Marburg entry inh: 1.9%[46.1 µM]; CHX counter-1: 3.5; Vaccinia Venus: -19.2%; Shiga inhibitor: 64.3*; CHX counter-2: 4.9%

Results for O=c1c(-c2ccc(O)cc2)coc2cc(O[C@@H]3O[C@H](CO)[C@H](O)[C@H](O)[C@H]3O)ccc12 ?
CHX counter-1: 10.9; Shiga inhibitor: 48.9*; CHX counter-2: 3.3%
